From the supplement of paper PMC10849652
Of roughly 8,800 targets only a part is listed; those with a hit were picked by preference. About 0.5% of all pairs of compound and target were hits. Unmarked numbers belong to inactive results.

How the values were obtained:
Experiment in all cases: log2 fold change, soluble protein after heating vs DMSO (PISA); higher = thermal stabilisation; K562 lysate, 10 uM; active = over 0.2 and 3.5 SD of the protein, either way, in both replicates (recomputed)
lapatinib = compound: CS(=O)(=O)CCNCc1ccc(-c2ccc3ncnc(Nc4ccc(OCc5cccc(F)c5)c(Cl)c4)c3c2)o1 [lapatinib]
Procedure, shortened: (§1)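 To prepare the extract, K562 pellets were dounce-homogenised in PBS pH 7.4 with 1 mM MgCl2, giving crude material at 1 mg/mL protein. This was treated with 10 μM compound for 30 min, then heated in aliquots for 3 min over 48°C-58°C before pooling and addition of NP-40 to 0.5% at 4°C. Centrifugation at 21,000xg for 90 min left soluble protein in the supernatant, which TMTpro 16plex LC-MS/MS quantified with equalised channel sums. Results are log-two fold changes in thermal stability compared with solvent controls, from duplicates.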

pictilisib = compound: CS(=O)(=O)N1CCN(Cc2cc3nc(-c4cccc5[nH]ncc45)nc(N4CCOCC4)c3s2)CC1 [pictilisib]
Procedure, shortened: as §1

crizotinib = compound: C[C@@H](Oc1cc(-c2cnn(C3CCNCC3)c2)cnc1N)c1c(Cl)ccc(F)c1Cl [crizotinib]
Procedure, shortened: as §1

[1] = compound: C[C@H](C1=CC=C(C=C1)C(=O)NC2=C3C=CNC3=NC=C2)N
Procedure, shortened: as §1

duvelisib = compound: C[C@H](Nc1ncnc2nc[nH]c12)c1cc2cccc(Cl)c2c(=O)n1-c1ccccc1 [duvelisib]
Procedure, shortened: as §1

gandotinib = compound: Cc1cc(Nc2cc(CN3CCOCC3)c3nc(C)c(Cc4ccc(Cl)cc4F)n3n2)n[nH]1 [gandotinib]
Procedure, shortened: as §1

tozasertib = compound: Cc1cc(Nc2cc(N3CCN(C)CC3)nc(Sc3ccc(NC(=O)C4CC4)cc3)n2)n[nH]1 [tozasertib]
Procedure, shortened: as §1

doramapimod = compound: Cc1ccc(-n2nc(C(C)(C)C)cc2NC(=O)Nc2ccc(OCCN3CCOCC3)c3ccccc23)cc1 [doramapimod]
Procedure, shortened: as §1

bafetinib = compound: Cc1ccc(NC(=O)c2ccc(CN3CC[C@H](N(C)C)C3)c(C(F)(F)F)c2)cc1Nc1nccc(-c2cncnc2)n1 [bafetinib]
Procedure, shortened: as §1

[2] = compound: Cc1cccc(CC(=O)N2CCc3c2ccc(-c2cn(C)c4ncnc(N)c24)c3F)n1
Procedure, shortened: as §1

nilotinib = compound: Cc1cn(-c2cc(NC(=O)c3ccc(C)c(Nc4nccc(-c5cccnc5)n4)c3)cc(C(F)(F)F)c2)cn1 [nilotinib]
Procedure, shortened: as §1

[3] = compound: Cc1nc(Nc2n[nH]c3c2CN(C(=O)N[C@H](CN(C)C)c2ccccc2)C3(C)C)c2sccc2n1
Procedure, shortened: as §1

dasatinib = compound: Cc1nc(Nc2ncc(C(=O)Nc3c(C)cccc3Cl)s2)cc(N2CCN(CCO)CC2)n1 [dasatinib]
Procedure, shortened: as §1

[4] = compound: Cc1ncc(-c2ccnc(Nc3ccc(S(C)(=O)=O)cc3)n2)n1C(C)C
Procedure, shortened: as §1

[5] = compound: Cn1cc(-c2ccc3c(c2)CCN3C(=O)Cc2cccc(C(F)(F)F)c2)c2c(N)ncnc21
Procedure, shortened: as §1

quisinostat = compound: Cn1cc(CNCC2CCN(c3ncc(C(=O)NO)cn3)CC2)c2ccccc21 [quisinostat]
Procedure, shortened: as §1

tipifarnib = compound: Cn1cncc1[C@@](N)(c1ccc(Cl)cc1)c1ccc2c(c1)c(-c1cccc(Cl)c1)cc(=O)n2C [tipifarnib]
Procedure, shortened: as §1

[6] = compound: NC(=O)Nc1cc(-c2cccc(F)c2)sc1C(=O)N[C@H]1CCCNC1
Procedure, shortened: as §1

[7] = compound: NC(=O)c1cnc(N[C@@H]2CCCC[C@@H]2N)nc1Nc1cccc(-n2nccn2)c1
Procedure, shortened: as §1

[8] = compound: NC1(c2ccc(-c3nc4ccn5c(=O)[nH]nc5c4cc3-c3ccccc3)cc2)CCC1
Procedure, shortened: as §1

Chain of UniProt P15923 (P15923 whole entry, looked up): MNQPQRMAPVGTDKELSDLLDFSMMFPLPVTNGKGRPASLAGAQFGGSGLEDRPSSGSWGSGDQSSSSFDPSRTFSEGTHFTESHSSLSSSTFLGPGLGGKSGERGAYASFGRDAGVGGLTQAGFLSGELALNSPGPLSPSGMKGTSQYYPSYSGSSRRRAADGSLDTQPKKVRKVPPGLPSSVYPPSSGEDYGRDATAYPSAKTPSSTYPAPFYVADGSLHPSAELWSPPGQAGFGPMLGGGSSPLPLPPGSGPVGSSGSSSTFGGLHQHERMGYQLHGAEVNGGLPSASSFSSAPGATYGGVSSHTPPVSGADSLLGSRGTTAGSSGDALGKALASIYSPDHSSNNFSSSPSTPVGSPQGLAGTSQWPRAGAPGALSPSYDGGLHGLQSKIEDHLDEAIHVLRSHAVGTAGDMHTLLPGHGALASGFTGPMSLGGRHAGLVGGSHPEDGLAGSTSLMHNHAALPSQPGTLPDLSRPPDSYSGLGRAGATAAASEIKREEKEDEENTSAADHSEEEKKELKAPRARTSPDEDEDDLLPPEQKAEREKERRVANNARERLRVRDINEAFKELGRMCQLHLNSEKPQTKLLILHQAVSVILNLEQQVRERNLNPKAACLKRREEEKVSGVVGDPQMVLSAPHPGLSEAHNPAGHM
Chain of UniProt Q07157 (Q07157 whole entry, looked up): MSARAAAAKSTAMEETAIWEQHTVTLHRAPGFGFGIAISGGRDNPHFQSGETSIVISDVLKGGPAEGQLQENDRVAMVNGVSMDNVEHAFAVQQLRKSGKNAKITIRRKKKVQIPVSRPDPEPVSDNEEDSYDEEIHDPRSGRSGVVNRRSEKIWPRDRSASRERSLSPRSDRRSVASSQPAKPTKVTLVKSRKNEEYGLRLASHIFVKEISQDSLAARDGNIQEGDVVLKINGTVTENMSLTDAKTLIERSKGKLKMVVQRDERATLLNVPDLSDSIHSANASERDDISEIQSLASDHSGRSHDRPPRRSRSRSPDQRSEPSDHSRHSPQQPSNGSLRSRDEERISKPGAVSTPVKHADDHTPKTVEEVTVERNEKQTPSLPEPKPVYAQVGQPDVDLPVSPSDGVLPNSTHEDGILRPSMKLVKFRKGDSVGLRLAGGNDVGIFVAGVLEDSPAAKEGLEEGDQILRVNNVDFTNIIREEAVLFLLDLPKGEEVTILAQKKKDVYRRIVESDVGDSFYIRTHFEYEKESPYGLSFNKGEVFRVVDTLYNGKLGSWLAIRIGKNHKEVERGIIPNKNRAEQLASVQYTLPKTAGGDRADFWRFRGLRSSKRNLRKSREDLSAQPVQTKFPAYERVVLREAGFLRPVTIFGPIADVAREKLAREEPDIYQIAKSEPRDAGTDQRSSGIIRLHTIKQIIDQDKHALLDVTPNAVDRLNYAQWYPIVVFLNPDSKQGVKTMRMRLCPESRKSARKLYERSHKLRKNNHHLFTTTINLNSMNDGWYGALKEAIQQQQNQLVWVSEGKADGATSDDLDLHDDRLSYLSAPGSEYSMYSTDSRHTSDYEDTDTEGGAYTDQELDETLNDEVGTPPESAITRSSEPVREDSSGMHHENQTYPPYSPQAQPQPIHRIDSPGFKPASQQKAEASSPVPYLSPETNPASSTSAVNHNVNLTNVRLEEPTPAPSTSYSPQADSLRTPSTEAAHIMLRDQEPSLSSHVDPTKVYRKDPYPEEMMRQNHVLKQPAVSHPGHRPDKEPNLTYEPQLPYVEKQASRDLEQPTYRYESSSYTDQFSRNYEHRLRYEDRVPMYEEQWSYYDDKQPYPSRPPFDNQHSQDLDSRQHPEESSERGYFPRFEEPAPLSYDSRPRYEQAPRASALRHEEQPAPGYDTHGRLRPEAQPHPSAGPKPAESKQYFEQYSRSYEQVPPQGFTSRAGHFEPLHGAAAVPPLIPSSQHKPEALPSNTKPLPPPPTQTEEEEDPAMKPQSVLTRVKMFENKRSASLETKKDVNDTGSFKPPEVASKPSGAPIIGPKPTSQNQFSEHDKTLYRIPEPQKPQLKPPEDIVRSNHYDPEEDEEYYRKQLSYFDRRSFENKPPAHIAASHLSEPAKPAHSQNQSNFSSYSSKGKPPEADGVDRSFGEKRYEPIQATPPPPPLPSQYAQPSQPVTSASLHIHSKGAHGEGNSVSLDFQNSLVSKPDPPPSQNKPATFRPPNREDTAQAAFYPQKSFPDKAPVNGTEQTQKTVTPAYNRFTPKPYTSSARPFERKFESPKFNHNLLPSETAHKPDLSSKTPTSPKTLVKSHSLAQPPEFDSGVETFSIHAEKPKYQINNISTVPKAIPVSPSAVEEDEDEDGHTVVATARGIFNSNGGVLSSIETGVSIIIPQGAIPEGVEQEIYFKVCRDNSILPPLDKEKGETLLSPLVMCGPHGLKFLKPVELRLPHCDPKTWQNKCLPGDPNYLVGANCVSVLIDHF
Chain of UniProt P28289 (P28289 whole entry, looked up): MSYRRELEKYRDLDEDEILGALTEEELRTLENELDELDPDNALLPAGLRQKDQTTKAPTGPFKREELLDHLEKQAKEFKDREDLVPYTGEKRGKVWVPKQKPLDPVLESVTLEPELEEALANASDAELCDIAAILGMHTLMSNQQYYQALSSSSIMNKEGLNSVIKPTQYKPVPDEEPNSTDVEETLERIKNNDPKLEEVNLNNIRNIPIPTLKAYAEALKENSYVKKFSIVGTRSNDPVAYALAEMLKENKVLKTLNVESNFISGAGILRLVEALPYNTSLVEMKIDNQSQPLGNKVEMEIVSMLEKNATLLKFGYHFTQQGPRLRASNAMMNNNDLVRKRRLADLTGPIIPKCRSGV
Chain of UniProt Q9BQE3 (Q9BQE3 whole entry, looked up): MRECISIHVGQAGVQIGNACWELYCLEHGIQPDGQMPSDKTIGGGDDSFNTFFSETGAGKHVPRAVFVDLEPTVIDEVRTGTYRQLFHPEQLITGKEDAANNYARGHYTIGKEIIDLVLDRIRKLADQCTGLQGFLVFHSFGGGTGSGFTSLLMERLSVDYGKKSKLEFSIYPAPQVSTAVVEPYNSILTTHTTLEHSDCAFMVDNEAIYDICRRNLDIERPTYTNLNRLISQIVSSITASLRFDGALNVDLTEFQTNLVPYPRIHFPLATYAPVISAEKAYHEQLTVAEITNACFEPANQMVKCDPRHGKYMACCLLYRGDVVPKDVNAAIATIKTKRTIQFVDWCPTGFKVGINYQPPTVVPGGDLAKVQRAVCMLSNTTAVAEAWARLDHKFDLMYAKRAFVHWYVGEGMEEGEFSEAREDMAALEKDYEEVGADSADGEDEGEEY
Chain of UniProt Q9UKE5 (Q9UKE5 whole entry, looked up): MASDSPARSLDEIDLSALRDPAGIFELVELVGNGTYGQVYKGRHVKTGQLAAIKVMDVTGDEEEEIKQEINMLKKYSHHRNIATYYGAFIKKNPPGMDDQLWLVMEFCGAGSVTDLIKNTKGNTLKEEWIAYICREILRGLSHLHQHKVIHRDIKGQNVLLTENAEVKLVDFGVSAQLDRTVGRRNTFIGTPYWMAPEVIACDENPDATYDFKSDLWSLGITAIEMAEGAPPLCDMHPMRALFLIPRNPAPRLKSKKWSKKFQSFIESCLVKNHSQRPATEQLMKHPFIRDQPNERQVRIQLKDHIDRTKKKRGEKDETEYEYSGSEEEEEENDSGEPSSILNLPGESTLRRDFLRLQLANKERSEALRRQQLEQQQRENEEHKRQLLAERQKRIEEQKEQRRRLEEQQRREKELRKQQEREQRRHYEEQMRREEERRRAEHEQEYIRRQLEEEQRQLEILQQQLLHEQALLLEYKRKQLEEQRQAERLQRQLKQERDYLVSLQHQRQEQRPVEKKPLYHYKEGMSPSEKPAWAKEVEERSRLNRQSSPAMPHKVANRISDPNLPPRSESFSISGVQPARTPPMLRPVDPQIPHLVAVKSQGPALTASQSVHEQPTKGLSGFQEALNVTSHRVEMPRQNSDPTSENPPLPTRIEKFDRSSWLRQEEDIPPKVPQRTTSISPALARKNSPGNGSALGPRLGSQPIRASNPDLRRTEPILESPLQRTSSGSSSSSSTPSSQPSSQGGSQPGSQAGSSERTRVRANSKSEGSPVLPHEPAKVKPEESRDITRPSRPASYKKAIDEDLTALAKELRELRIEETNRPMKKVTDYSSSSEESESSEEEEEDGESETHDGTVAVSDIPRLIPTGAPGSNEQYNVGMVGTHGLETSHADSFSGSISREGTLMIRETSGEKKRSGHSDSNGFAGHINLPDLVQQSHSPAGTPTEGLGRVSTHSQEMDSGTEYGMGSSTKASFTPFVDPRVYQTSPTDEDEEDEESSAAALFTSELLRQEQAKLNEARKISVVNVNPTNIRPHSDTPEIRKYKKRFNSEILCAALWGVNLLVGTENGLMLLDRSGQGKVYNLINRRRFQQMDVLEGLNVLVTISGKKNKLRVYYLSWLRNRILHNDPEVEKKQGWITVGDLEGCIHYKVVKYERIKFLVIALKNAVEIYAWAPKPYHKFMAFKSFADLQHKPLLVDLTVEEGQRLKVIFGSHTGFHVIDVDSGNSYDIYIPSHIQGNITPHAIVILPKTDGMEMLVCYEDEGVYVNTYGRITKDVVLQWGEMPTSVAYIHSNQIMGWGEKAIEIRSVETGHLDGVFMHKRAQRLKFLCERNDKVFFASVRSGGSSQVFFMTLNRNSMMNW
Chain of UniProt Q6IPR3 (Q6IPR3 whole entry, looked up): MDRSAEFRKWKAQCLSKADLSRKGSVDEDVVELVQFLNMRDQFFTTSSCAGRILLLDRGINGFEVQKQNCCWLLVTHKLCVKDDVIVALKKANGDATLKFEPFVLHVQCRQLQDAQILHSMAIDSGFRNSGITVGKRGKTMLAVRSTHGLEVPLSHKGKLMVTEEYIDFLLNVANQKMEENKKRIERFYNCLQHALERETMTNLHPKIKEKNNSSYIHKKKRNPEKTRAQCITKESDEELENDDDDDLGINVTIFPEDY

Target	log2 fold change (lapatinib)	log2 fold change (pictilisib)	log2 fold change (crizotinib)	log2 fold change [1]	log2 fold change (duvelisib)	log2 fold change (gandotinib)	log2 fold change (tozasertib)	log2 fold change (doramapimod)	log2 fold change (bafetinib)	log2 fold change [2]	log2 fold change (nilotinib)	log2 fold change [3]	log2 fold change (dasatinib)	log2 fold change [4]	log2 fold change [5]	log2 fold change (quisinostat)	log2 fold change (tipifarnib)	log2 fold change [6]	log2 fold change [7]	log2 fold change [8]
TBCE (UniProt Q15813)	-0.019	-0.039	-0.042	-0.002	0.025	-0.034	-0.004	0.001	0.033	0.039	-0.001	-0.008	-0.012	-0.01	0.049	-0.025	-0.005	0.033	0.015	-0.041
TTLL12 (UniProt Q14166)	-0.002	-0.02	-0.039	0.014	0.015	-0.091	0.023	0.016	-0.004	0.014	0.015	-0.012	-0.028	-0.027	-0.006	-0.015	0.008	0.067	0.001	-0.013
TNIK isoform 4 (UniProt Q9UKE5)	-0.017	0.012	-0.055	0.038	0.004	0.153	0.098	0.205	-0.007	-0.04	-0.019	0.087	0.203	0.11	-0.011	-0.198	-0.022	0.483 (active)	0.08	-0.021
TCF3 (UniProt P15923)	0.014	0.014	0.066	-0.042	0.22 (active)	0.053	-0.013	-0.031	-0.036	-0.032	0.028	-0.118	-0.018	-0.057	-0.139	0.006	-0.245	0.055	-0.019	-0.003
TMPO (UniProt P42166)	0.018	-0.012	0.016	-0.179	0.023	-0.048	0.016	-0.017	-0.021	0.034	0.05	-0.178	-0.069	-0.036	0.029	-0.041	-0.018	0.035	0.031	-0.006
UBE4A isoform 2 (UniProt Q14139)	-0.019	-0.007	-0.059	-0.009	0.016	-0.15	0	0.004	-0.054	0.043	0.023	-0.009	-0.075	-0.022	0.026	-0.018	-0.003	0.054	0.002	0.017
TUBA3C (UniProt P0DPH7)	0.038	-0.003	-0.078	0.009	0.03	0.072	0.055	0.014	0.012	0.023	-0.009	-0.029	-0.018	-0.001	-0.05	-0.098	-0.025	0.05	0.022	0.005
TCP11L1 (UniProt Q9NUJ3)	-0.008	-0.028	-0.022	-0.204	-0.024	0.066	-0.069	-0.017	-0.007	0.146	0.062	-0.114	-0.034	-0.035	0.01	-0.055	-0.003	0.051	-0.022	0.028
TJP1 isoform 2 (UniProt Q07157)	-0.015	-0.028	0.016	-0.065	-0.014	0.075	-0.002	0.014	-0.062	0.111	-0.003	0.004	0.036	0.006	-0.013	-0.011	-0.005	-0.019	0.022	-0.041
TP53RK (UniProt Q96S44)	-0.011	0.026	0.042	0.042	-0.029	-0.041	-0.01	-0.029	-0.032	0.035	0.011	0	0.052	0.047	0.057	0.002	0.048	0.021	0.041	-0.013
TYW3 (UniProt Q6IPR3)	-0.014	0.008	-0.022	-0.144	0.018	0.1	0	0.054	0.051	0.176	-0.033	0.017	-0.006	0.035	0.027	-0.126	-0.018	-0.014	0.046	0.017
TUBA1B (UniProt P68363)	0.004	0.001	-0.039	-0.015	-0.011	0.022	-0.011	0.023	-0.025	0.002	-0.043	-0.009	-0.051	-0.036	0.01	-0.021	0.002	0.041	0.002	-0.013
TUBA1C (UniProt Q9BQE3)	0.004	-0.057	-0.045	-0.013	-0.019	0.062	-0.008	-0.026	0.005	0.021	-0.001	0.021	-0.017	0.006	0.018	-0.038	-0.007	0.014	-0.006	-0.052
TRMT10A (UniProt Q8TBZ6)	0.042	0.083	0.031	-0.041	0.001	0.02	-0.047	0.001	0.012	0.059	0.008	-0.027	-0.07	0.019	0.013	-0.028	0.005	0.01	0.028	-0.01
TMOD1 (UniProt P28289)	0	-0.032	-0.011	0.039	-0.008	-0.059	0.026	0.019	-0.004	-0.029	-0.029	-0.032	0.011	-0.02	0.014	-0.007	-0.013	0.031	0.008	-0.015
TPP2 (UniProt Q5VZU9)	-0.023	0.069	-0.057	-0.309 (active)	0.02	0.104	-0.087	-0.029	-0.044	0.137	0.066	0.035	-0.194	-0.015	0.036	0.084	-0.001	0.107	-0.006	-0.039
